This is an account of results in PubChem BioAssay (NCI).

Compounds without any hit were thinned out: in the full panel of roughly 83,000, 20% have a hit.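 Each cell line was grown in a 96-well plate and treated with one concentration of compound for 48 hours. Values below 10 were considered active.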 Values without a mark were called inactive. The source made the active and inactive calls.

The subject of this assay is HL-60(TB) leukemia. Kind of assay: NCI-60 one-dose screen, 48 h (100 = growth as untreated, 0 = no growth, -100 = all killed). Conditions: 10 µM unless noted.
Take `Nc1ccc(-c2csc(-n3[nH]c(=O)ccc3=O)n2)cc1`: the growth was 97.1%.
With `O=C1c2ccccc2OC=C(c2ccccc2)N1CCCCNc1ccc(F)cc1` the figure was 45.3%; with `CN=c1ccc2nc3ccc(N)cc3sc-2c1`, -27.1% (active).
Then `CC(=O)c1nn(-c2ccccc2)/c(=N\N=C\c2coc3ccc(F)cc3c2=O)s1`, with 105%.
With `C[C@]12CCc3nc(Nc4ccc(O)cc4)sc3C1=CC[C@@H]1[C@@H]2CC[C@]2(C)/C(=N/NC(N)=S)CC[C@@H]12` the figure was -4.61% (active); with `COc1ccc(C(=O)C(CN(C)C)CN(C)C)cc1`, 3.54% (active).
Consider `CCOC(=O)C(=O)C=P(c1ccccc1)(c1ccccc1)c1ccccc1`, for which the growth is 103%.
Take `CCCCCCCC/C=C\CCCCCCCCOc1cccc(CC(=O)NCC[N+]2(C)CCCC2)c1`: the growth is 49.3%.
Take `CC(C)=CCCC(C)C1=C(O)C(=O)C(C)=CC1=O` (stereo unspecified): the growth is -47.1% (active).
Consider `Clc1cccc(Cl)c1CSc1nc2ccccc2n2cccc12`, for which the growth is 94.3%.
Turning to `NNC(=O)CSc1nc2scc(-c3ccccc3)c2c(=O)n1-c1ccccc1`, the growth was 84%.
Consider `C/C(=N\NC(=O)C(C)SC(C)C(=O)N/N=C(\C)c1cccnc1)c1cccnc1` (stereo unspecified), for which the growth is 77.1%.
With `COc1ccc2c(c1)C=CC(C#N)N2C(=O)c1ccccc1` (stereo unspecified) the figure was -24.7% (active); with `Nc1c(Cl)cc([N+](=O)[O-])cc1Br`, 101%.
With `Cc1cc(=O)oc2cc(Oc3nc(-c4cccs4)cn4c(-c5cccs5)cnc34)ccc12` the figure was 77.6%; with `CC(C)N1C(=O)/C(=c2\sc3n(c2=O)C2C(NN=3)N(C)C(=O)N2C)c2ccccc21` (stereo unspecified), 25.8%.
